# Measurements published in PubChem BioAssay AID1159524 (National Center for Advancing Translational Sciences (NCATS), 2015).
# Out of some 410,000 compounds screened, about 5,100 (1.2%) were called active. About 8% were inconclusive and are not listed. This excerpt belongs to a sample that is enriched for actives. Values without a mark were called inactive. The call rests on the fitted dose curve; tested in HEK293T cells.
# Experiment: High Throughput Screening for Foot and Mouth Disease Virus Antivirals; further: read-out not given here; nearly all actives have a fitted effect of over 45% in size
# Conditions: FMDV antiviral cell-based qHTS; series mostly up to 57.9 µM; activity change, negative = inhibition: at the top concentration
# On the % scale 0 is the no-effect control and ±100 the full control effect; potency means the concentration at half of the fitted maximal effect.
SMILES,"activity change, negative = inhibition",Potency
Cc1nc2ccn(Cc3cccs3)c(=O)c2cc1C(=O)NCc1ccc(Cl)cc1,8.72%,–
CCOc1ccc(/C=C(\C#N)c2nc3ccccc3c(=O)[nH]2)cc1OC,10.8%,–
CCC(C)(C)NC(=O)CN(C(=O)C(=O)Nc1ccc2c(c1)OCCO2)C(C)(C)CC,12.4%,–
COc1ccc(C(=O)Nc2ccc(-n3nncc3-c3ccccc3)cc2)cc1OC,0%,–
Cc1ccccc1OCC(=O)NNC(=O)c1cc(S(=O)(=O)N(C)C)ccc1N1CCCC1,-20.4%,–
COC(=O)c1c(OCc2ccc(F)cc2)cc(=O)n2c1CCN(Cc1ccc3cccnc3c1)CC2,-8.63%,–
CC(C)c1ccc(NC(=O)c2cc(S(=O)(=O)N3CCc4ccccc4C3)ccc2F)cc1,1.11%,–
NC1=CC(=O)C(=O)c2cccnc21,–,39.8 µM (active)
Cc1ccc(-c2nc(C#N)c(NCCCn3ccnc3)o2)cc1,57.1%,–
CCCN(C/C=C/I)C1CCc2ccc(O)cc2C1 (configuration not stated),-6.2%,–
COc1cccc(CNc2nccn(-c3ccc(OC)c(OC)c3)c2=O)c1,-12.6%,–
CCN1/C(=C\c2ccc3ccccc3[n+]2CC)Sc2cc(C)ccc21,–,35.5 µM (active)
COc1ccc(CS(=O)/C(Cl)=C(/Cl)C(=O)Nc2ccc(OC)nc2)cc1 (configuration not stated),–,5.62 µM (active)
CCOC(=O)N1CCC(N2CCOc3ccc(CN4CCC(O)(c5cccnc5)CC4)cc3C2)CC1,1.1%,–
COc1ccccc1CNc1ncnc2ccc(-c3ccc4c(c3)OCO4)cc12,-3.54%,–
CC1Oc2ccccc2N(Cc2cccnc2)C1=O (configuration not stated),6.82%,–
COc1ccc(Oc2ncc3nc(C)c(=O)n(-c4ccccc4)c3n2)cc1,-15.8%,–
CCOC(=O)c1ccc(NC(=O)c2nc(SCc3ccc(F)cc3)ncc2Cl)cc1,-13.5%,–
O=C(c1ccncc1)N1CCC2(CCCN(C(c3ccccc3)c3ccccc3)C2)CC1,-21%,–
CCc1nccn1S(=O)(=O)c1cccc([N+](=O)[O-])c1,-18.2%,–
c1ccc2c(c1)C(=NC1CCCCC1)NC2=NC1CCCCC1,–,15.8 µM (active)
CC1Cc2cc(S(=O)(=O)CCC(=O)NCc3ccc(Cl)cc3)ccc2N1C(=O)C1CC1 (configuration not stated),-1.27%,–
c1ccc(CC2CCN(c3nc4ccccc4n4cnnc34)CC2)cc1,-18.3%,–

SMILES,"activity change, negative = inhibition",Potency
COc1ccc(OCCCn2c(C)nc3cc(C)c(C)cc32)cc1,-14.5%,–
c1ccc2c(Nc3ccncc3)nc(-c3ccoc3)nc2c1,2.01%,–
Cc1no[n+]([O-])c1COc1ccccc1/C=C1\NC(=S)NC1=O,-20.6%,–
CCn1cc(CN2CCC(C(=O)Nc3cccc(-c4cccc(Cl)c4)c3)CC2)cn1,-16.3%,–
COC(=O)C(c1ccccc1)N1CCCCCC1 (configuration not stated),-7.95%,–
O=C(C1CCC(Cn2c(=O)c3sccc3n(Cc3ccccc3F)c2=O)CC1)N1CCCCC1 (configuration not stated),0%,–
Cc1cccc(OCCSc2nc3ccc(NC(=O)COc4ccccc4C)cc3s2)c1,0%,–
CCOC(=O)c1cc2cc(-c3c(C(=O)OCC)oc4cc(O)cc(O)c4c3=O)ccc2o1,–,31.6 µM (active)
COc1ccc(-c2nc3cnc(N(C)C)nc3n(Cc3cccs3)c2=O)cc1,-1.02%,–
CCCc1nc2c([nH]1)C(c1cccnc1)C(C#N)=C(N)O2 (configuration not stated),-18.1%,–
CC(=O)c1c(C)[nH]c(C(=O)COC(=O)c2cccc(S(=O)(=O)N(C)c3ccccc3)c2)c1C,–,11.2 µM (active)
COc1cccc(C(=O)NC(=O)Nc2nc(C)cc(C(F)(F)F)n2)c1,-4.85%,–
Cc1ccc(-c2nc(S(=O)(=O)c3ccc(C)cc3)c(N3CCCCCC3)o2)cc1,45.5%,–
Cc1ccc(-c2nnc(SCc3ccccc3C)o2)cc1,66.9%,–
CCCCC/C=C\CC1OC1CCCCCCCC(=O)O (configuration not stated),-2.3% [at 0.463 µM],–
CCn1c2ccccc2c2cc(NC(=O)COc3ccc(C)cc3C)ccc21,-14.4%,–
COCC1CCCN(Cc2ccc3c(c2)CN(C(=O)c2ccnn2C)CCO3)C1 (configuration not stated),-9.53%,–
CCc1ccccc1NC(=O)Cn1c(=O)n(CC2CCC(C(=O)NCCc3ccccc3)CC2)c(=O)c2ccccc21 (configuration not stated),0.675%,–
COc1cc(SC)ccc1C(=O)Nc1nc(C)cs1,–,3.16 µM (active)
N#CCCN(C(=O)COC(=O)c1ccc2c(c1)OCCO2)c1ccccc1,-0.86%,–
CCOC(=O)C1CCCN(C(=O)c2ccc3c(c2)sc2nc(-c4ccc(CC)cc4)cn23)C1 (configuration not stated),–,14.1 µM (active)
COc1ccc(CNC(=O)COC(=O)c2c(C)nn(-c3ccccc3)c2C)cc1OC,–,39.8 µM (active)
COc1ccc(NC(=O)Cn2c(=O)n(Cc3ccc(C(=O)NCc4ccccc4Cl)cc3)c(=O)c3ccccc32)cc1,10.6%,–

SMILES,"activity change, negative = inhibition",Potency
COc1ccc(C(=O)NC2CCCc3c2cnn3-c2cccc(C)c2C)c(OC)n1 (configuration not stated),–,17.8 µM (active)
CCC(=O)Nc1ccc2nc(SCC(=O)N3CCc4ccccc43)sc2c1,-19.9%,–
Cc1ccc(NC(=O)c2cnc(SCC(=O)NCC3CCCO3)n(C)c2=O)cc1 (configuration not stated),–,25.1 µM (active)
CCCc1nc(SCC(=O)Nc2ccccc2OC)c2c(=O)n(C)c(=O)n(C)c2n1,–,25.1 µM (active)
Cc1ccnc(SCCn2c(Br)nc3c2c(=O)[nH]c(=O)n3C)n1,-13.3%,–
Cc1cccc(-n2ncc(C(=O)N3CCN(c4ccc(Cl)cc4)CC3)c2C2CCN(C(=O)OC(C)(C)C)CC2)c1,-12.8%,–
COc1cc(=O)n2c(c1C(=O)NC(C)c1ccco1)CCN(Cc1cc(C)cc(C)c1)CC2 (configuration not stated),-9.62%,–
COCCn1c(=O)c(-c2cccs2)nc2cnc(N3CCN(C)CC3)nc21,-1.14%,–
CCCSc1ncc(Cl)c(C(=O)Nc2c(C(=O)Nc3ccccc3)oc3ccccc23)n1,-12.2%,–
CN1CCN(c2ncncc2-c2ccc(C(=O)N(C)C)cc2)CC1,2.84%,–
CCS(=O)(=O)c1ncc(N(Cc2ccc(F)cc2)Cc2ccco2)c(C(=O)Nc2cc(C)ccc2C)n1,7.45%,–
COc1ccc(CNC(=O)c2c(C)cc(=O)oc2C)cc1OC,-29.7%,–
O=C(O)C[C@@H]1NC(=O)[C@H](Cc2ccccc2)NC1=O,-7.83%,–
Cc1cc(C(=O)CCl)c(C)n1CC1COc2ccccc2O1 (configuration not stated),–,12.6 µM (active)
CCCN(C/C=C\I)[C@@H]1CCc2cccc(O)c2C1,-10.2%,–
CS(=O)(=O)Nc1cccc(-c2cncnc2Nc2ccccc2)c1,-6.46%,–
Cc1nc2cnc(N3CCN(C)CC3)nc2n(C[C@H]2CCCO2)c1=O,-18.4%,–
O=C1NS(=O)(=O)c2ccccc21,-10%,–
O=C(/C=C/c1cnc2ccccc2n1)NC1CCCCCC1,36.2%,–
CCCNC(=O)c1ccc(Cn2c(SCC(N)=O)nc3ccccc3c2=O)cc1,4.34%,–
Cc1cnc(C(=O)N2CCOc3ccc(CN4CCCC(C(=O)c5cccnc5)C4)cc3C2)[nH]1 (configuration not stated),-28.1%,–
